GAA glycogen: qHTS Assay for Inhibitors and Activators of Human alpha-Glucosidase Cleavage of Glycogen; Lysosomal alpha-glucosidase (Homo sapiens), P10253; recombinant GAA, glycogen substrate, Amplex Red glucose oxidase fluorescence; Potency, µM (doses to about 76.4 µM), without a hit: at the top dose activity change, negative = inhibition, most hits filed as inhibitors; 300,000 tested, 0.38% active; AID 2100, 2009;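 further: potency means the concentration at half of the fitted maximal effect; 0% = full enzyme reaction and -100% = no-enzyme basal signal; the screen sought inhibitors and activators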
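qHTS, 1536-well; enzyme 4 nM final; cpd up to 77 uM; substrate bovine liver glycogen 30 ug; 50 mM citrate/phosphate pH 5.0, 0.01% Tween-20; 37 C, 40 min; Amplex Red detection 45 min RT; Hill fit → AC50.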
GLA spleen mod: qHTS Assay for Inhibitors and Activators of Human alpha-Galactosidase From Spleen Homogenate | Alpha-galactosidase A (Homo sapiens), P06280 | human spleen homogenate, 4MU-alpha-Gal fluorescence, 40 min | Potency, µM (doses to about 80 µM), inactives show at the top dose activity change, negative = inhibition, most hits filed as inhibitors | 240,000 tested, 0.008% active;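 further: potency means the concentration at half of the fitted maximal effect; 0% = enzyme with vehicle and -100% = no enzyme basal signal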
Target sequence (P06280 32-429 limits assumed): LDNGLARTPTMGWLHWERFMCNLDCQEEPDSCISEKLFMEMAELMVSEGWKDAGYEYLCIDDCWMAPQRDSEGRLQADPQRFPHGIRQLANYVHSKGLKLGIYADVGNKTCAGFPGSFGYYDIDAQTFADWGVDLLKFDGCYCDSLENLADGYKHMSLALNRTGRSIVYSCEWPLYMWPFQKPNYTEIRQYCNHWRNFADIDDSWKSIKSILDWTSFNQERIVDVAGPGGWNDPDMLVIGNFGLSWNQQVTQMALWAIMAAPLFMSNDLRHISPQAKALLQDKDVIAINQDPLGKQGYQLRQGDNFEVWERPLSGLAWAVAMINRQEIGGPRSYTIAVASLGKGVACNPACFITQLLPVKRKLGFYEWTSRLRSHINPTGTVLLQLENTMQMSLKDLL
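Human spleen homogenate (1 ug) was the enzyme source, with 4-methylumbelliferyl-alpha-D-galactopyranoside (1 mM final) in pH 5.0 citrate buffer with 0.01% Tween-20. Compounds were titrated; after 40 min at 37C, NaOH/glycine stop, 4-MU fluorescence read; AC50 from Hill fits.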
N370S GC: qHTS Assay for Inhibitors and Activators of N370S glucocerebrosidase as a Potential Chaperone Treatment of Gaucher Disease | 330,000 tested, 0.092% active | Lysosomal acid glucosylceramidase (Homo sapiens), P04062 | Potency, µM (series often up to 59.4 µM), inactives show top-dose activity change, negative = inhibition, usual class: inhibitors | N370S GC spleen homogenate, 4MU-glucoside fluorescence;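 further: potency means the concentration at half of the fitted maximal effect; 0% = full enzyme activity and -100% = no enzyme basal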
GLA inh pH 4.5: qHTS Assay for Inhibitors of Human alpha-Galactosidase at pH 4.5; purified enzyme, 4-MU-alpha-Gal fluorescence, pH 4.5; activity change, negative = inhibition, % at 105 µM; Alpha-galactosidase A (Homo sapiens), P06280; 230,000 tested, under 10 active; AID 1467, 2008;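 further: 0% = full activity with enzyme and -100% = basal without enzyme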
GAA spleen mod: qHTS Assay for Inhibitors and Activators of Human alpha-Glucosidase From Spleen Homogenate | AID 2112, 2009 | 240,000 tested, 0.006% active | human spleen homogenate, 4-MU-alpha-glucoside fluorescence | Potency, µM (doses to about 79.9 µM), without a hit: top-dose activity change, negative = inhibition, hits mostly inhibitors;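 further: potency means the concentration at half of the fitted maximal effect; 0% = enzyme with vehicle and -100% = no enzyme basal signal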
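Human spleen homogenate (1 ug) with 4-methylumbelliferyl-alpha-D-glucopyranoside (1 mM final) in 50 mM citrate/phosphate pH 5.0, 0.01% Tween-20; 40 min at 37 C. Stopped at pH 10; 4-MU fluorescence Ex 365/Em 440 nm; AC50 by Hill fit.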
GAA inh: qHTS Assay for Inhibitors of Human alpha-Glucosidase as a Potential Chaperone Treatment of Pompe Disease | Lysosomal alpha-glucosidase (Homo sapiens), P10253 | purified human GAA, 4-MU-alpha-glucoside fluorescence | Potency, µM (titrated, usually from 76.9 µM), for the others: at the top dose activity change, negative = inhibition, hits mostly inhibitors | 200,000 tested, 0.005% active | AID 1466, 2008;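 further: potency means the concentration at half of the fitted maximal effect; plate controls were uninhibited enzyme wells for no effect and no-enzyme background for full effect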
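Activity normalized between no-enzyme (basal) and enzyme-only wells. Conditions: 4 nM human enzyme, 400 uM fluorogenic substrate, citrate/phosphate pH 5.0 with Tween-20, 20 min room temperature, compounds up to 77 uM.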
The depositor's hits bear a star; ? = inconclusive; · = no result given; [ ] = dose if it differs, or a comment. Hits are enriched below; roughly 0.43% of the tested compounds scored in any of these assays. The call rests on the fitted dose curve; in most records, active means well fitted curve in the direction sought with a large enough effect; inconclusive means small, poorly fitted or top-dose-only effect, or another doubt; inactive means no such curve, though single readings can be large; an effect the other way counts as inactive or inconclusive.

SMILES	GAA glycogen	GLA spleen mod	N370S GC	GLA inh pH 4.5	GAA spleen mod	GAA inh
CCOc1ccccc1/C=C/c1onc(C)c1S(=O)(=O)N1CCC(C(=O)N(CC)CC)CC1	·	·	-41%	·	·	·
c1nc2nc(Nc3ccc(N4CCOCC4)cc3)nc(NC3CCCCC3)c2[nH]1	·	10%	-21%	·	4%	·
COc1ccc(C(=O)C2CCCN(Cc3nc4ccccc4nc3C)C2)cc1OC (centres undefined)	12%	-8%	-10%	0	1%	·
Cc1ccc(-c2ccc(NC(=O)C3C4C=CC(C4)C3C(=O)O)cc2)o1 (centres undefined)	40µM*	0%	·	-3	-3%	7%
CCOC(=O)/C(=N/Nc1ccccc1)c1csc(Nc2ccccc2)n1	?	1%	11%	-15	-8%	-9%
CC(Nc1nc(-c2cccnc2)nc2ccccc12)c1ccc(F)cc1 (centres undefined)	-18%[76.3 µM]	·	?	·	·	·
COc1cccc([C@@H]2Oc3ccc(OC)cc3C(=O)[C@H]2OC(=O)NCc2ccco2)c1	·	13%	-1%	-1	0%	·
COc1ccc(-c2coc3cc(O)cc(O)c3c2=O)cc1	-6%	-7%	?	3	-4%	-1%[15.4 µM]
CN1c2ccccc2C(C)(C)C12C=Cc1cc(O)ccc1O2 (centres undefined)	12µM*	5%	1%	-20	-11%	0%
N=c1c2c(-c3ccccc3)c(-c3ccccc3)n(Cc3ccccc3)c2ncn1CCCn1ccnc1	2%	1%	2.2µM*	-31	-2%	?
Cc1c(N/C=C(\Cl)C(=O)C(F)(F)F)c(=O)n(-c2ccccc2)n1C	32µM*	3%	-15%	-2	1%	-6%
O=C1c2ccccc2C(=O)N1CCc1c[nH]c2ccc(O)cc12	3.1µM*	1%	5%	4	1%	?
CCCCc1ccc(NC(=O)Nc2cccnc2)cc1	5%[76.3 µM]	·	11µM*	·	·	·
CCN1C(C)=C(C(=O)OC)C(c2ccccc2)N2C(=O)[C@](O)(C(=O)OC)CC(C(C)=O)=C12 (some centres undefined)	·	12%[17.5 µM]	-10%[12.8 µM]	·	2%[17.4 µM]	·
Nc1ccc(S(=O)(=O)NNC(=O)C(=O)NNc2ccccn2)cc1	3.2µM*	2%	-2%	5	-5%	-4%
COC(=O)C1CSc2[nH]c(=O)sc2C1c1ccc(O)c(OC)c1 (centres undefined)	16µM*	-12%	12%	-14	3%	0%
Cc1nnsc1C(=O)NNc1ccc(C(C)C)cc1	-11%	4%	-23%	-1	3%	-13%
COc1ccc(CNC(=O)COC(=O)c2ccccn2)cc1	9%	-8%	-21%	1	-10%	4%
Nc1nc(-c2nn(Cc3ccccc3F)c3ncccc23)ncc1C1CC1	·	3%	-1%	·	-6%	·
FC(F)(F)c1cccc(NC(=S)NNC(=S)Nc2cccc(C(F)(F)F)c2)c1	8.9µM*	1%	-14%	-22	2%	-10%
CC(=O)N1CCN(c2ccc(NCc3ccc4c(c3)OCO4)cc2)CC1	22µM*	-9%	-23%	6	-7%	8%
COc1ccc2c(c1)O[C@H](c1ccc3c(c1)OCO3)[C@@H](OC(=O)Nc1ccc(C)c(Br)c1)C2=O	·	8%	28%	-3	3%	·
C/C(CC(=O)Nc1ccc(Cl)cc1Cl)=N\NC(=O)c1ccncc1	-23%	0%	15%	-11	2%	·
CCC1(CC)C(=O)C2=C3C1[C@H](C(=O)OC)CC(C(=O)OC)C[C@H]3[C@H]1C(=O)N(C)C(=O)[C@H]1[C@H]2C (some centres undefined)	·	12%	-10%	·	-2%	·
CCOc1ccccc1NC(=O)N1CCc2cc(S(=O)(=O)N3CCC(C)CC3)ccc21	7%[76.3 µM]	·	·	·	·	·
SMILES	GAA glycogen	GLA spleen mod	N370S GC	GLA inh pH 4.5	GAA spleen mod	GAA inh
Cc1cccc(C(=O)Nc2cccc(C(=O)N3CCOCC3)c2)c1	7%	-2%	·	-15	0%	-3%
Cc1c(N=Cc2ccco2)c(=O)n(-c2ccccc2)n1C	10µM*	-4%	11%	8	-15%	3%
C(=N\Nc1nc2ccccc2[nH]1)/c1c[nH]c2ccccc12	22µM*	11%	-10%	-3	-1%	-2%
Oc1ccc2[nH]ccc2c1	14µM*	20%	-1%	-5	-15%	-2%
Oc1ccc(/C=N\Nc2cc(N3CCOCC3)nc(N3CCOCC3)n2)c(O)c1	10µM*	3%	-11%	-4	-2%	-11%
O=c1c(O[C@@H]2O[C@H](CO)[C@H](O)[C@H](O)[C@H]2O)c(-c2ccc(O)c(O)c2)oc2cc(O)cc(O)c12	6.3µM*	?	?	-9	?	-6%[15.4 µM]
CC1=NNC(=O)C1C(c1ccccc1)C1C(=O)NN=C1C (centres undefined)	13µM*	5%	4%	-3	1%	?
CCN(C(=O)CN1CCN(c2ccccc2O)CC1)c1c(N)n(Cc2ccccc2)c(=O)[nH]c1=O	9.9µM*	-2%	16%	2	2%	-6%
O=C1NN(c2ccc(Cl)c(Cl)c2)C(=O)/C1=C/c1cccc(OC(=O)c2cccs2)c1	-21%	-2%	7%	1	-9%	-2%
COc1cc(OC)c(OC)cc1CNc1cc(C)ccc1OC	11µM*	11%	12%	2	7%	-13%
Cc1cc(=O)oc2cc(OCC(=O)NC(Cc3c[nH]c4ccc(O)cc34)C(=O)O)c(Cl)cc12 (centres undefined)	7.9µM*	·	1%	·	·	·
CN1CCN(C2Cc3ccccc3Sc3ccc(Cl)cc32)CC1 (centres undefined)	·	1%	?	-9	5%	·
CCOc1ccc(S(=O)(=O)Nc2cc(Cl)ccc2O)cc1	28µM*	-6%	10%	-7	-8%	-4%
O=c1c2ccccc2nc(COc2ccccc2)n1/N=C/c1ccc(O)c(O)c1	16µM*	-16%	0%	-6	-6%	·
CC1=NNC(=O)C1C(c1cccc(O)c1)C(C#N)C#N (centres undefined)	-13%	1%	7%	-4	-2%	·
S=C(NCc1ccncc1)Nc1ccccc1	9%	1%	-4%	3	3%	5%
COc1cccc(-c2nc(NCCc3c[nH]c4ccc(OC)cc34)c3ccccc3n2)c1	·	8%	14µM*	-2	2%	·
Cc1sc(NC(=O)c2ccccc2)c(C(c2ccccn2)N2CCN(CCO)CC2)c1C (centres undefined)	-10%	12%	11%	-8	-1%	-1%
O=C(/C=C/Nc1ccccc1)c1ccccc1	9%	1%	-2%	1	3%	1%
Cn1c(SCC(=O)CC(=O)Nc2ccccc2)nnc1-c1ccc(O)cc1	1%	1%	14µM*	2	-1%	2%
Cc1cc(C)cc(N2C(N)=NC(N)=NC2c2cccc(Cl)c2)c1 (centres undefined)	-13%	·	-25%	·	·	·
C=CCc1c(C)nc(-c2ccccc2)nc1N/N=C(\C)c1ccc(N)cc1	?	-1%	13µM*	2	-1%	-2%
CCc1ccc(NC2CC(=O)N(CCc3ccc(OC)c(OC)c3)C2=O)cc1 (centres undefined)	-21%	-17%	20%	-17	-14%	4%
